Assay results published in the supplement of paper PMC11732987, “Enantioselective OTUD7B fragment discovery through chemoproteomics screening and high-throughput optimisation” (Communications Chemistry, 2025).

Legend:
Experiment in all cases: log2 ratio of Biotin-Ahx-Ub-VS probe labelling (fragment/DMSO); higher = less target engagement (more negative = stronger competition), active = hit call of the paper (q ≤ 0.05, log2 ratio ≤ -1)
Settings in all cases: compound concentration: 200 uM; treatment time: 3 h
USP34 = USP34 (UniProt Q70CQ2)
Chain of USP34 (Q70CQ2 whole entry, the tested form may be a part): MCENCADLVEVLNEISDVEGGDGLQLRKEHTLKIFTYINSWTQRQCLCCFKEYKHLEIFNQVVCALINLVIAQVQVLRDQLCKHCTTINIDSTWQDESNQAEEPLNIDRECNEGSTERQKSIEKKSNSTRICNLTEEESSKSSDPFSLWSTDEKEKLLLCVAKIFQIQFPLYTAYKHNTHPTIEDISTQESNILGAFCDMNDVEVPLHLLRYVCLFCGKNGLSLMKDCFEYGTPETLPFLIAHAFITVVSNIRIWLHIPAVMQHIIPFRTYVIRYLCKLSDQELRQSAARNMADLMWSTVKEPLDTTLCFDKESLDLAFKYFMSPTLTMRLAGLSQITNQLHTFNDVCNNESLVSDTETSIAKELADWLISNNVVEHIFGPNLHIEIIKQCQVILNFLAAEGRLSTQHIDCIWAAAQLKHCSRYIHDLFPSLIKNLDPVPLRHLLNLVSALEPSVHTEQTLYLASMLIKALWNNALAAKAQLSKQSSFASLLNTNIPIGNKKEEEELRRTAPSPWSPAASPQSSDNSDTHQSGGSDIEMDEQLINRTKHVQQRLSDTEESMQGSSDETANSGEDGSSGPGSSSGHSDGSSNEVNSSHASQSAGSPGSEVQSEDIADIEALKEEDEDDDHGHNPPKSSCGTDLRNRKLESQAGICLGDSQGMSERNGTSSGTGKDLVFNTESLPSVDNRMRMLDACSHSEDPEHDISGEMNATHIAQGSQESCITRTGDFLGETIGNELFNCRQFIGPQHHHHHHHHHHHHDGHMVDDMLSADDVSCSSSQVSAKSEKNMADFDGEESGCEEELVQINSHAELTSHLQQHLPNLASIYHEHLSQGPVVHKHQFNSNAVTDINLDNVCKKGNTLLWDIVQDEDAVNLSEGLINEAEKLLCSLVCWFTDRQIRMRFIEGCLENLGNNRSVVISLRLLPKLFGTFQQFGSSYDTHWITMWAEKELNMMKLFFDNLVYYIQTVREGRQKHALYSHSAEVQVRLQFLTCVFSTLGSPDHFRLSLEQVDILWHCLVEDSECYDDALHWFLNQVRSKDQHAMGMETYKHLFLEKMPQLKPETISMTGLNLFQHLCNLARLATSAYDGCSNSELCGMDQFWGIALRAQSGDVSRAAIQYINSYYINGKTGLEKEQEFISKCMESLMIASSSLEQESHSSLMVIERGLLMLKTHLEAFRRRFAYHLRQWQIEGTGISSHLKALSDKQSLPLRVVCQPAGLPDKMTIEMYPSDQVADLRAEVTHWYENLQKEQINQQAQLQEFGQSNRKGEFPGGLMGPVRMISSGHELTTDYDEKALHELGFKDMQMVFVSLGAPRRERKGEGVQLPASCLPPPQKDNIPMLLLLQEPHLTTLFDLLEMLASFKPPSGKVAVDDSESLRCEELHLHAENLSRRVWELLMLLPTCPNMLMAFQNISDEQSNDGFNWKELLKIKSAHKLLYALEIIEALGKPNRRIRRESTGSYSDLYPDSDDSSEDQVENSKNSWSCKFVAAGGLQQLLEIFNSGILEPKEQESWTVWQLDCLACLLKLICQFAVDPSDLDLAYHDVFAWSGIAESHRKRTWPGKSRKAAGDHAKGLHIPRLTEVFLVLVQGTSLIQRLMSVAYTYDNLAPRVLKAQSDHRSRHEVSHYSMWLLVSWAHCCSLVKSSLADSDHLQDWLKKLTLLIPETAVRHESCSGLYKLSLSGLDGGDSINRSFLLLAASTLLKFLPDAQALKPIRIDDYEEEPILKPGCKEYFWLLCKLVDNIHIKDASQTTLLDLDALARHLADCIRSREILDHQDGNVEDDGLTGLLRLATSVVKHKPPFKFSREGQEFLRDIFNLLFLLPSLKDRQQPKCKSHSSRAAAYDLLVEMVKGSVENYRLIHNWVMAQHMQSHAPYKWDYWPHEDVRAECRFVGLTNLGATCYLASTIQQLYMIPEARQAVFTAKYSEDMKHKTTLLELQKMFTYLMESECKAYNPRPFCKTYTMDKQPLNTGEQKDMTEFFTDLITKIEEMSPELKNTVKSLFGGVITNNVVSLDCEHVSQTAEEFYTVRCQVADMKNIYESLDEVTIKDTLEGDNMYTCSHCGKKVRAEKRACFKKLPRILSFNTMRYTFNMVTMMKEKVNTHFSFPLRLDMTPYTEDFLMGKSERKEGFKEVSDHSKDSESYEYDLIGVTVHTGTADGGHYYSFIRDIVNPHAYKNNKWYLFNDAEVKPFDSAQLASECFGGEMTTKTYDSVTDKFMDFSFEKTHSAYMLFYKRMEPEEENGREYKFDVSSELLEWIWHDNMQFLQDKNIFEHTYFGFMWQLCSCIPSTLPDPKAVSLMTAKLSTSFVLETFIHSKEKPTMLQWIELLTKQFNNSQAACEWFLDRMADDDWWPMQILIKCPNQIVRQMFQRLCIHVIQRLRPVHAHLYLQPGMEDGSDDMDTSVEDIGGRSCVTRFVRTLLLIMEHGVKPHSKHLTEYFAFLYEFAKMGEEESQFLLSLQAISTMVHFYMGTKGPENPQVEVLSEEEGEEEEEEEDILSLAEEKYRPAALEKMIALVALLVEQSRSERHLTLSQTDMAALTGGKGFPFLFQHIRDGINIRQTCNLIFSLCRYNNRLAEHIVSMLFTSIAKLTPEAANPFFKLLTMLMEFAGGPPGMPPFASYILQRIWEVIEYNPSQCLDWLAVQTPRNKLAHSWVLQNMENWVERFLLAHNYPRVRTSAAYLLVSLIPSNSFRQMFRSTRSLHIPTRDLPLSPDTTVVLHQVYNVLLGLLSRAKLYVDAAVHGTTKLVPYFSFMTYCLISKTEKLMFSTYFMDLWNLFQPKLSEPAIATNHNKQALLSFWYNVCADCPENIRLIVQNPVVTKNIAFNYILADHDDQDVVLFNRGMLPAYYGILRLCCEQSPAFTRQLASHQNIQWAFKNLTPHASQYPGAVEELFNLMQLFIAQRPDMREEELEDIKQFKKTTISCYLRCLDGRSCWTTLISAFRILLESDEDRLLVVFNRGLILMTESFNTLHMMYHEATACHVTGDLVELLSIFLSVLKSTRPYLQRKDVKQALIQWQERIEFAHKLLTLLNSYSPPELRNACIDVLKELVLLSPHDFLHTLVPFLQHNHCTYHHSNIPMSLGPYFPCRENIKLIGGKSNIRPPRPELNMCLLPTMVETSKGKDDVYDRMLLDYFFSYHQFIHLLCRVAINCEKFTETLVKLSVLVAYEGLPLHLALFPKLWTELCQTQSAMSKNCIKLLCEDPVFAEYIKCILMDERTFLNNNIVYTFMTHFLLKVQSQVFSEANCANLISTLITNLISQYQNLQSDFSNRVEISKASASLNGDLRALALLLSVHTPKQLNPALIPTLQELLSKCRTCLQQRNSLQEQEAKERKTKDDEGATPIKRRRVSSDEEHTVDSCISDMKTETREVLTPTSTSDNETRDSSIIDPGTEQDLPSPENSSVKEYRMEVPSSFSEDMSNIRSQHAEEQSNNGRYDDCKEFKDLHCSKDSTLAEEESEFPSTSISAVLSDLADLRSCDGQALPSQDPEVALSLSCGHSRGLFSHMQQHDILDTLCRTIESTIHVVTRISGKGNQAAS
Summary of the method: (§1)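 HEK293T lysate, 495 µg per sample in Tris/CHAPS/IGEPAL buffer with protease inhibitors, was treated in triplicate with fragment at 200 µM or vehicle for 3 h and then with Biotin-Ahx-Ub-VS at 0.5 µM final for 1 h. Labelled DUBs were NeutrAvidin-enriched, digested with LysC and trypsin, and run by diaPASEF LC-MS/MS. Spectronaut label-free quantities were global-median-normalised, and values are average log2 fragment/vehicle ratios by unpaired t-test on proteins with ≥2 unique peptides.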

USP36 = molecular target: T1, USP36 (UniProt Q9P275)
T1 sequence (whole entry): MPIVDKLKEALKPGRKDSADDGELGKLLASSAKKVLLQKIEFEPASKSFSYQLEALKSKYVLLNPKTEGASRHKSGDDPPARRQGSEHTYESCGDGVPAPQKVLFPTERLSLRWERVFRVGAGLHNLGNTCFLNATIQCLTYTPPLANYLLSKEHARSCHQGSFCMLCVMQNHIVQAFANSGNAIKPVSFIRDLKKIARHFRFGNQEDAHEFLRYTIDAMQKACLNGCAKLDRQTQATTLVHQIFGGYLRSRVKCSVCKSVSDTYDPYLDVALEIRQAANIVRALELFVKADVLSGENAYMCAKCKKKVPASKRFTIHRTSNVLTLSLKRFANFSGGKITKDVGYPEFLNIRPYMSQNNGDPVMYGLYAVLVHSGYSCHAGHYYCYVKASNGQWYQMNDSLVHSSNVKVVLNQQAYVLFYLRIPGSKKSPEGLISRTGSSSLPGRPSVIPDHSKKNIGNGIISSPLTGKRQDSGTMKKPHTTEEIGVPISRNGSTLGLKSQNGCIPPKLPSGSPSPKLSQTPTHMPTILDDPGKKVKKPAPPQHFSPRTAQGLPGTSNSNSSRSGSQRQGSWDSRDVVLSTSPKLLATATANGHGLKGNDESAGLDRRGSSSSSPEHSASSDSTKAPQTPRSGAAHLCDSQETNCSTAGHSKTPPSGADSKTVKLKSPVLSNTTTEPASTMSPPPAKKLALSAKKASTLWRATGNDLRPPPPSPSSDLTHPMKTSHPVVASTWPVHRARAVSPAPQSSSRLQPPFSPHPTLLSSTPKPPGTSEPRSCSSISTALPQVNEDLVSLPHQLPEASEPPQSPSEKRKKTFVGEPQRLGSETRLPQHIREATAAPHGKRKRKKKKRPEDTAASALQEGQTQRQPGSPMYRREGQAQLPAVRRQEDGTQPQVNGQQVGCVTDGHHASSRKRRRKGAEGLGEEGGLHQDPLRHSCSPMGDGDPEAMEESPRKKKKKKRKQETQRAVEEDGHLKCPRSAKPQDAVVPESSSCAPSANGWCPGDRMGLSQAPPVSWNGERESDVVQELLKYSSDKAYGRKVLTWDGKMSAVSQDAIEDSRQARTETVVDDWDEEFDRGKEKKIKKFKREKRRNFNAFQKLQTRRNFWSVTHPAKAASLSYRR
Summary of the method: as §1

USP38 = molecular target: T2, USP38 (UniProt Q8NB14)
T2 sequence (whole entry): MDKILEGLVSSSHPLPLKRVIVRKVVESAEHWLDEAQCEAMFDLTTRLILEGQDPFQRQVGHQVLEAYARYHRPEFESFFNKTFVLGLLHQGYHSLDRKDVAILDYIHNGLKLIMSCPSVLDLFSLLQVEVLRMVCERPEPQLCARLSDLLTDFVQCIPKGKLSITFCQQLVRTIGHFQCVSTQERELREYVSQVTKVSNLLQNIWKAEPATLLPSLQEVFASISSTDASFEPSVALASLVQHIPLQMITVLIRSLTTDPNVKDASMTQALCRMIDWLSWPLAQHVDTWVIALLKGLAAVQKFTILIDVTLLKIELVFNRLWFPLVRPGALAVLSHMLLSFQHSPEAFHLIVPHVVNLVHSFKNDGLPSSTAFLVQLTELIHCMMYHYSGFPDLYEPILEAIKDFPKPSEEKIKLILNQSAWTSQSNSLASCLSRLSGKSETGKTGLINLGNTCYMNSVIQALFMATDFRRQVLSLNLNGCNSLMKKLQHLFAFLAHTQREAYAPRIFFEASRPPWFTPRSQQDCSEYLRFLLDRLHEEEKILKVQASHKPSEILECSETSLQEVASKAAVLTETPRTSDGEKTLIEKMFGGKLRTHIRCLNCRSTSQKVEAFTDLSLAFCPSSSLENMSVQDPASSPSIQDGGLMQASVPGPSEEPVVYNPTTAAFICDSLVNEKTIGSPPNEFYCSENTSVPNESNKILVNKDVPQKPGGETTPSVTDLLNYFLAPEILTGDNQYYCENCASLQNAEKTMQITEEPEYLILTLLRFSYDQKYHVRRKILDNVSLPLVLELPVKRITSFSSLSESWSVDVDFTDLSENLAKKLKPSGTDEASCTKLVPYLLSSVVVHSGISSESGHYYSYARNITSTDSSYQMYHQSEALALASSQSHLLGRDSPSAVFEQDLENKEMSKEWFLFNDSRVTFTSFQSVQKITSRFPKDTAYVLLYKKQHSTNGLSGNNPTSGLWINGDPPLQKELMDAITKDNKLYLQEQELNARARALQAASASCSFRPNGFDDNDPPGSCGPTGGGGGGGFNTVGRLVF
Summary of the method: as §1

USP39 = molecular target: T3, USP39 (UniProt Q53GS9)
T3 sequence (whole entry): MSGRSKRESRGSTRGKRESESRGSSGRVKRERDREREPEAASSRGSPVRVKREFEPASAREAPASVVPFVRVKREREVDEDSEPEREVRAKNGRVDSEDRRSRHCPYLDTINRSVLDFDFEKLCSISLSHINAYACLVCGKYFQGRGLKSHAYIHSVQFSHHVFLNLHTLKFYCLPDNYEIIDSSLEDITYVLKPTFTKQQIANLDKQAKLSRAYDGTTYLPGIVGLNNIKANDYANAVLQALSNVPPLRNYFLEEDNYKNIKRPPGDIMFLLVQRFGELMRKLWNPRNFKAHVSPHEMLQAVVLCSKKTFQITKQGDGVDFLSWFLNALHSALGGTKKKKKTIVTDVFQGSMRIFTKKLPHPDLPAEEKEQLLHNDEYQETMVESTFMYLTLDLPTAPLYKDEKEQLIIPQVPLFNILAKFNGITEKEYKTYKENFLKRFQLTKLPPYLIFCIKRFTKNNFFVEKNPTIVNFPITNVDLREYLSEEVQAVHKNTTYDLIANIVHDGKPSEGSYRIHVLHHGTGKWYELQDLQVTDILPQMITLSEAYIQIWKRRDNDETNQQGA
Summary of the method: as §1

USP4 = molecular target: T4, USP4 (UniProt Q13107)
T4 sequence (whole entry): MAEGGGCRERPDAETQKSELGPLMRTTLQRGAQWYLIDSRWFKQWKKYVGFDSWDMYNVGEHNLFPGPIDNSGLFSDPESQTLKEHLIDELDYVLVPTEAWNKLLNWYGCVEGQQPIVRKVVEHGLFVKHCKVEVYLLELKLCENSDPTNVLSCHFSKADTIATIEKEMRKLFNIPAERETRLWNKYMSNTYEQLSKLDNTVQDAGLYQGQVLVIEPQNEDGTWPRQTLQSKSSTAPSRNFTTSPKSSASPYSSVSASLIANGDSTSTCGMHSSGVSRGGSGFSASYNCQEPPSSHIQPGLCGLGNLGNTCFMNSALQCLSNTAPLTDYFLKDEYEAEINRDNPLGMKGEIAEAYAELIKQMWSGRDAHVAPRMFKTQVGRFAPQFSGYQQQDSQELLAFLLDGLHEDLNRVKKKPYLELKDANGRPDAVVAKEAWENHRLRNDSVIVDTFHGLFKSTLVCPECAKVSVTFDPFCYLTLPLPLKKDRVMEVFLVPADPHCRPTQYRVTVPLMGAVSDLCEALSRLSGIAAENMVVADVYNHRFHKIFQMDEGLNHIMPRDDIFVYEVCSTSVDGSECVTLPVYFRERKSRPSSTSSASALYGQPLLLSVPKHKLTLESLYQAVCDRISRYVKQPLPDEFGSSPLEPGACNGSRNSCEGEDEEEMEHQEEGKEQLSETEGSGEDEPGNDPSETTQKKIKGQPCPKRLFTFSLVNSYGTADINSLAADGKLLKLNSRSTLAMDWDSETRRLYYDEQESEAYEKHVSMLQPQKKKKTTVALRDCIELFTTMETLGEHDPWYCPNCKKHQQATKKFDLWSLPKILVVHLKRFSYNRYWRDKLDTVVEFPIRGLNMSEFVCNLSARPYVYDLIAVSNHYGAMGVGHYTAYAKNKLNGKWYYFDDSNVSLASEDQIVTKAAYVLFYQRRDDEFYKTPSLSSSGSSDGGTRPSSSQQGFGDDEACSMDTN
Summary of the method: as §1

Measured: log2 ratio of Biotin-Ahx-Ub-VS probe labelling

O=C(CCl)N1CCC(c2ccn[nH]2)C1 (stereo not given)
inactive: USP34 0.0363 | USP36 -0.353 | USP38 -0.148 | USP39 0.00596 | USP4 -0.113
